The list is not random: actives were taken first. Their share in the collection is about 0.74%.
CCT modulator: changes cytosolic chaperonin activity | purified chaperonin ATPase assay, HTRF ADP detection, 30 min | activity change, % (no concentration beside the values), hits read low | hit rate 0.3% among 360,000 | AID 651819; in the data active = activity change below about -30%; note: % is set by controls: 0 for no effect and ±100 for the full control effect
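Enzyme 40 or 20 nM (batch-dependent) in Tris pH 7.4/KCl/MgCl2/DTT; cpd 76 uM single point; ATP 10 uM; 30 min 37 °C; Transcreener ADP HTRF detection, 30 min RT; ratio 665/615.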
TCR activator: T cell receptor activation. primary human leukocytes, anti-CD3, IL-2 HTRF, 48 h. Potency, µM (doses to about 9.22 µM), inactives show at the highest dose activation of IL-2 secretion, most hits filed as activators. 330,000 tested, under 10 active; active = well fitted activation curve with a large enough effect; note: % of control where 0% means no effect
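Primary human leukocytes were stimulated with a-CD3 beads plus compounds for 48 hr without co-stimulation; secreted IL-2 was quantified by HTRF using a-IL-2-K (europium cryptate) and a-IL-2-d2, excited at 320nm with acceptor emission read at 665nm.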
TSHR antag: blocks TSH signaling through the human TSH receptor; AID 504810; activity change, negative = inhibition, % at 11.5 µM; TSHR-expressing cells, TSH-stimulated cAMP HTRF, 2 h; active compounds read low; hit rate 0.2% among 330,000;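 active = activity change below a set negative limit, meaning inhibition stronger than a set level, cut at about -70% in these data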; note: % is set by controls: 0 for no effect and ±100 for the full control effect
Target sequence (P16473 whole entry, looked up): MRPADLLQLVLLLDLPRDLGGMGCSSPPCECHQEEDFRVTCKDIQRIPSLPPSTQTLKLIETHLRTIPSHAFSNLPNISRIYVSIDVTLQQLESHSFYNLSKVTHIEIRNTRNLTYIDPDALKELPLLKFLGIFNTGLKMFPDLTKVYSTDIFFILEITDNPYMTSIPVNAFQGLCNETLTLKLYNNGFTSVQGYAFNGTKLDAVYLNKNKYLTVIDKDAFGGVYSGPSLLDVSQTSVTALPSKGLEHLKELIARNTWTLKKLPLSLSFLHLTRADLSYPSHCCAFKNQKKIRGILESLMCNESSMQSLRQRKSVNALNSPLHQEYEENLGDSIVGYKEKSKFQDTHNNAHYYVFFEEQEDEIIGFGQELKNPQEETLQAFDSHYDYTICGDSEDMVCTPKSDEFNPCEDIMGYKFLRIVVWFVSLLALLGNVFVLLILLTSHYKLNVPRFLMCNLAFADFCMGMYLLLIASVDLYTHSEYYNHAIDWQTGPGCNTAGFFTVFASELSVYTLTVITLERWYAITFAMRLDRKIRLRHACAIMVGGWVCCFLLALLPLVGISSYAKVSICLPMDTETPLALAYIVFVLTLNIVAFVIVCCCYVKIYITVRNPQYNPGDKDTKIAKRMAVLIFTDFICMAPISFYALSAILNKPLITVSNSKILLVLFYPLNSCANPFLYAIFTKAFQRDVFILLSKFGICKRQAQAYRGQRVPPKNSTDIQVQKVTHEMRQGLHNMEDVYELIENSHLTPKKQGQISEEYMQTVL
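Inhibition of cAMP made by TSHR-expressing cells under TSH stimulation (4nM final, EC80; 2 h, 37 deg C) is quantified with a one-step lysis HTRF kit, anti-cAMP cryptate versus cAMP-d2.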
Akt phos inh: Akt phosphorylation inhibition; Neuro2A IGF-stimulated pAkt S473 HTRF, 20 min; active compounds read low; activity change, % for hits at 50 µM; hit rate 0.32% among 360,000; AID 651550; in the data active = activity change below about -80%; note: % is set by controls: 0 for no effect and ±100 for the full control effect
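Single-point screen (50 µM final compound) in Neuro2A cells stimulated 20 min with 6 nM IGF at 37 deg C. After lysis, Ser473-phosphorylated Akt read by HTRF (ex 330 nm, em 615/665 nm) as the 665/615 ratio.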
The depositor's hits bear a star; i = inactive; u = inconclusive; x = not tested or not shown; [ ] = dose if it differs, or a comment.

SMILES | CCT modulator | TCR activator | TSHR antag | Akt phos inh
COC1CC(NC(C)=O)C(OC(=O)c2ccccc2)C(CBr)O1 (stereo not given) | 2 | x | x | i
COc1cnn(-c2ccc(F)cc2)c(=O)c1Br | -66* | 5% | -12 | i
COc1cccc(C(=O)COC(=O)c2cccs2)c1 | -1 | -10% | -4 | i
Cc1ccccc1C(=O)NCCCNC(=O)c1ccccc1C | -2 | -11% | x | i
CCCCC1S/C(=N/N=C/c2ccco2)NC1=O (stereo not given) | -42* | -4%[46.1 µM] | 3 | i
CCN(CC)CCN1C(=O)c2cccc3cc(N)cc(c23)C1=O | -16 | -22% | -76* | i
N#Cc1cn(CCOc2ccccc2F)c2ccccc12 | 1 | -5% | -5 | i
COc1ccc(CCNC(=O)Nc2ccc3nc([C@@H]4O[C@H](CO)[C@@H](O)[C@H](O)[C@H]4O)[nH]c3c2)cc1Br | 0 | x | x | i
OC(COc1ccc2ccccc2c1Cl)CN1CCOCC1 (stereo not given) | -32* | 6% | 3 | i
Cc1ccc(S(=O)(=O)NC(=O)Nc2ccc(N(C)C)cc2)cc1 | 0 | 67% | -75* | i
O=C(CSc1nc2ccccc2nc1SCC(=O)N1CCOCC1)N1CCOCC1 | 1 | -1% | -12 | x
COc1ccc(C2C(C#N)=C(N)Oc3c2oc(CO)cc3=O)c(OC)c1OC (stereo not given) | -34* | -4% | -10 | i
CCCNC(=O)N(C)C[C@H]1Oc2ncc(C#CCc3ccccc3)cc2C(=O)N([C@H](C)CO)C[C@H]1C | 2 | x | x | i
O=C(NC1CCCCC1)C(CCc1ccccc1)N1CCc2ccccc2C1 (stereo not given) | 1 | x | x | i
COc1ccccc1CCNC(=O)CNC(=O)Cc1cccc2ccccc12 | 1 | 3% | -5 | i
CCS(=O)(=O)N1Cc2ccccc2CC1C(=O)Nc1cccc(OC)c1 (stereo not given) | -49* | 1% | 23 | i
COc1cc(C)c(S(=O)(=O)NOCc2ccccc2)c(C)c1C | -1 | x | 4 | i
CC1(C)COC(c2cc([N+](=O)[O-])ccc2Cl)=N1 | -2 | -3% | -2 | i
CCC(C)Sc1ccc([C@@H]2[C@@H]3C(=O)N(CC)C(=O)[C@@H]3[C@]3(C(=O)OC)CCCCN23)cc1 (stereo not given in full) | -1 | -2% | 43 | i
CCCn1c(N2CCN(CC(=O)NCc3cccs3)CC2)nc2ccccc21 | -1 | 7% | -3 | -110%*
CCOc1ccccc1CN1CCNC(=O)C1CC(=O)NCCCn1cccn1 (stereo not given) | -4 | 6% | 26 | i
Cc1cc(NC(=O)CS(=O)(=O)c2ccc(Cl)cc2)no1 | -87* | -1% | -18 | x
O=C(CCSc1ccc(F)cc1)NNC(=O)c1ccccc1Cl | -1 | 0% | -5 | i
CCOc1ccc(S(=O)(=O)N2CCC(C(=O)OC(C)C(=O)NC3CCCCC3C)CC2)cc1 (stereo not given) | -2 | 2% | 0 | i
CCCN1CCN(CCCNC(=O)Cn2nc(C)n3c(cc4cc(OC)ccc43)c2=O)CC1 | 2 | 1% | -88* | i
SMILES | CCT modulator | TCR activator | TSHR antag | Akt phos inh
CC(=O)c1cccc(NC(=O)CCCSc2ccccc2)c1 | -1 | 1% | -81* | i
O=C(NC(=S)N1CCCc2ccccc21)c1ccc(Cl)cc1 | -2 | 1%[46.1 µM] | -6 | i
CCOP(=O)(c1ccccc1)c1nc(-c2ccc(F)cc2)oc1N1CCCCC1 (stereo not given) | -9 | 4% | -2 | -130%*
O=C1/C(=C\c2cccc(O)c2O)SC(=S)N1Cc1ccccc1 | -6 | 6% | -15 | i
CC(C)C1C(=O)N(Cc2cn(CCC3OCCO3)nn2)CCS(=O)(=O)N1Cc1ccc(-c2ccc(F)cc2Cl)cc1 (stereo not given) | -1 | x | x | i
O=C(CCS(=O)(=O)c1ccccc1)Nc1cccc2c1C(=O)NC2=O | -2 | x | -7 | i
Cc1ccc(S(=O)(=O)N2CCC(C(=O)N3CCCCCCC3)CC2)cc1C | 0 | x | x | i
Oc1ccc(Oc2ccc3c(C(F)(F)F)cc(C(F)(F)F)nc3n2)cc1 | -2 | -3% | 1 | -116%*
COc1ccc(C)cc1NC(=O)CSc1nnc(COc2ccccc2)n1Cc1ccco1 | -2 | 2% | 19 | -98%*
O=C(CCCCn1c(=O)c2ccccc2n(Cc2ccc(F)cc2)c1=O)NCc1ccco1 | 0 | -2% | -4 | -99%*
COC(=O)c1oc2ccccc2c1NC(=O)CN1CCCC1 | -1 | x | -5 | i
COC(=O)C(C(=O)OC)=C(/C=C/N(C)C)N(C)C | 1 | 3% | -6 | -104%*
Cc1ccccc1NC(=O)N1CCC(C(=O)c2ccc(F)cc2)CC1 | 1 | -8% | 5 | i
CC1(C(=O)Nc2cccc3cccnc23)CCN1Cc1ccccc1OC(F)F (stereo not given) | 1 | x | x | i
CN(C)c1ccc(N/C=C/C(=O)C(C)(C)C)cc1 | -3 | 10% | u | -114%*
Nc1ncnc2c1cnn2C1CCCCC1 | -1 | -4% | 3 | i
COC(=O)c1oc2ccc(Br)cc2c1NC(=O)CN1CCN(C)CC1 | -5 | 8% | x | -115%*
COc1ccc(CNc2nc3ccccc3n2CCN2CCOCC2)cc1 | -45* | -10%[46.1 µM] | -8 | i
Cn1ncc(S(=O)(=O)Cc2ccccc2)c(Br)c1=O | x | x | -12 | x
Cc1[nH]nc2c1C(=O)CC(C)(C)C2 | -2 | -9% | 0 | -110%*
COc1cc(C(=O)OCn2nnc3ccccc3c2=O)cc(OC)c1OC | 0 | -2% | 3 | i
CCn1c(CNC(=O)c2ccc(OC)cc2)nnc1SCC(=O)c1ccccc1 | -45* | -9% | 24 | i
O=[N+]([O-])c1ccc(N2CCN(C(=S)NC3CCCCC3)CC2)cc1 | 1 | 22% | -16 | -112%*
CC(O)(C#CCN1CCCCC1)c1ccccc1 (stereo not given) | -1 | 3%[46.1 µM] | 4 | i
CCCNC(=O)C(Cc1ccccc1C)NC(=O)c1ccc(C#N)cc1 (stereo not given) | -38* | -1% | -5 | i
Cc1nn(Cc2ccccc2Cl)c2sc(C(=O)Nc3nccs3)cc12 | -57* | 3%[46.1 µM] | -20 | i
CCOC(=O)N1CCN(Cc2ccccn2)CC1 | -1 | -19% | x | -105%*
COc1cccc(NC(=O)c2ccccc2N2C(=O)C3C4C=CC(C5CC45)C3C2=O)c1 (stereo not given) | -2 | 4% | 12 | i
CCOC(=O)c1nn(C23CC4CC(CC(C4)C2)C3)c2c1C(=O)N(c1ccc(C)cc1)C2=O | 0 | 0% | 10 | -110%*
Cc1ccc(C(C)C)cc1NC(=O)Nc1ccc([N+](=O)[O-])cc1 | 0 | 0% | -36 | i

Compound activity as filed in PubChem.
